From PubChem BioAssay (NCATS)
Inconclusive results are not listed. The source made the active and inactive calls. Calls follow the shape of the dose curve; as a rule, active = well fitted curve in the direction sought with a large enough effect; inconclusive = small, poorly fitted or top-dose-only effect, or another doubt; inactive = no such curve, though single readings can be large; an effect the other way counts as inactive or inconclusive.

Columns and labels:
[1] = target: Glutathione peroxidase 1 (Homo sapiens) (UniProt P07203); test: Primary qHTS Assay for Inhibitors of Recombinant Selenoprotein Glutathione Peroxidase 1 (GPX1) (AID 1845191); also: nearly all actives have a fitted effect of over 65% in size
Glutathione peroxidase 1 (Homo sapiens), sequence (P07203 whole entry, looked up): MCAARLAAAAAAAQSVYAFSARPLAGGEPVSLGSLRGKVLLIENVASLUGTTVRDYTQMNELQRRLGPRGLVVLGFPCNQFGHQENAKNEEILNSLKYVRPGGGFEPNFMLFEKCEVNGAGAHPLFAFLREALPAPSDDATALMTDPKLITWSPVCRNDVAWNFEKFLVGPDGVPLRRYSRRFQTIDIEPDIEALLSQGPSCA
Procedure, shortened: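 NADPH consumption tracked by fluorescence at 340/450 nm between t=0 and t=15 min, room temperature. Final mix: 10 nM GPX1, 100 nM glutathione reductase, 1 mM GSH, 0.5 mM NADPH, 0.5 mM cumene hydroperoxide, 0.01% BSA; 30 min compound–enzyme preincubation.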

[2] = Quantitative High-Throughput drug screen in 47 multiple myeloma cell lines against the NCATS MIPE library collection: FR4_PLB cell viability assay (AID 1918924; also: nearly all actives have a fitted effect of over 35% in size; also: potency is read from the fitted curve at half-maximal effect)
Procedure, shortened: (§1)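 Approved and investigational drugs from MIPE 4.0 were added by pin tool to 500 cells per well. After 48 hours at 37C, ATP-based CellTiter-Glo luminescence indicated remaining viability.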

[3] = Quantitative High-Throughput drug screen in 47 multiple myeloma cell lines against the NCATS MIPE library collection: EJM_DSMZ cell viability assay (AID 1918926; also: nearly all actives have a fitted effect of over 30% in size; also: potency is read from the fitted curve at half-maximal effect)
Procedure, shortened: (§2)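 Inhibition of cell viability is measured here. Each line was plated at 500 cells per well, treated with MIPE 4.0 drugs, kept 48 hours at 37C, then assayed for ATP content by CellTiter-Glo luminescence.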

[4] = Quantitative High-Throughput drug screen in 47 multiple myeloma cell lines against the NCATS MIPE library collection: AMO1_DSMZ cell viability assay (AID 1918927; also: nearly all actives have a fitted effect of over 30% in size; also: potency is read from the fitted curve at half-maximal effect)
Procedure, shortened: as §2

[5] = Quantitative High-Throughput drug screen in 47 multiple myeloma cell lines against the NCATS MIPE library collection: ARD_JJKsccE7 cell viability assay (AID 1918929; also: potency is read from the fitted curve at half-maximal effect;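 as to viability: 100% = DMSO-only wells and 0% = media-only wells without cells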)
Procedure, shortened: as §2

[6] = Quantitative High-Throughput drug screen in 47 multiple myeloma cell lines against the NCATS MIPE library collection: Karpas620_DSMZ cell viability assay (AID 1918959); also: nearly all actives have a fitted effect of over 30% in size; also: potency is read from the fitted curve at half-maximal effect;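 as to viability (% of DMSO): 100% = DMSO-only wells and 0% = cell-free media-only wells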
Procedure, shortened: as §1

[7] = Quantitative High-Throughput drug screen in 47 multiple myeloma cell lines against the NCATS MIPE library collection: KMM1_JCRB cell viability assay (AID 1918960); also: nearly all actives have a fitted effect of over 30% in size; also: potency is read from the fitted curve at half-maximal effect
Procedure, shortened: (§3)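 Viability screen: myeloma cells (500/well) incubated 48 h at 37 °C, humidified 5% CO2, with pinned library compounds; CellTiter-Glo added, luminescence read; DMSO wells set 100%, medium-only wells 0%.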

[8] = Quantitative High-Throughput drug screen in 47 multiple myeloma cell lines against the NCATS MIPE library collection: JIM3_ECACC cell viability assay (AID 1918963; also: nearly all actives have a fitted effect of over 35% in size; also: potency is read from the fitted curve at half-maximal effect)
Procedure, shortened: as §1

[9] = Quantitative High-Throughput drug screen in 47 multiple myeloma cell lines against the NCATS MIPE library collection: JIM1_ECACC cell viability assay (AID 1918964; also: potency is read from the fitted curve at half-maximal effect)
Procedure, shortened: as §2

[10] = Quantitative High-Throughput drug screen in 47 multiple myeloma cell lines against the NCATS MIPE library collection: Delta47_JCRB cell viability assay (AID 1918925; also: nearly all actives have a fitted effect of over 45% in size; also: potency is read from the fitted curve at half-maximal effect)
Procedure, shortened: as §2

[11] = Quantitative High-Throughput drug screen in 47 multiple myeloma cell lines against the NCATS MIPE library collection: ARP1_JJKsccF8 cell viability assay (AID 1918928; also: nearly all actives have a fitted effect of over 40% in size; also: potency is read from the fitted curve at half-maximal effect)
Procedure, shortened: as §3

[12] = Quantitative High-Throughput drug screen in 47 multiple myeloma cell lines against the NCATS MIPE library collection: Karpas417_ECACC cell viability assay (AID 1918961); conditions: Karpas417 myeloma viability, CellTiter-Glo ATP luminescence, 48 h; viability (% of DMSO): at 45.8 µM (top of the series); also: potency is read from the fitted curve at half-maximal effect;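 as to viability (% of DMSO): 100% = DMSO only wells and 0% = media only wells without cells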
Procedure, shortened: as §2

[13] = Quantitative High-Throughput drug screen in 47 multiple myeloma cell lines against the NCATS MIPE library collection: KHM11_PLB cell viability assay (AID 1918962); also: nearly all actives have a fitted effect of over 35% in size; also: potency is read from the fitted curve at half-maximal effect
Procedure, shortened: as §1

[14] = target: Luciferin 4-monooxygenase (Photinus pyralis) (UniProt P08659); test: Primary firefly luciferase (FLuc) qHTS assay for identification of artifact compounds. (AID 1845220); conditions: outcome: dose series up to 54.1 µM unless noted; also: nearly all actives have a fitted effect of over 60% in size
Procedure, shortened: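 Cell-free, 1536-well qHTS. Buffer pH 7.6 with 0.01% Tween-20 and 0.05% BSA; 10 uM D-luciferin, 10 uM ATP; 10 nM P. pyralis luciferase; luminescence after 5 min.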

[15] = Primary fluorescence-based thiol-reactive (MSTI) qHTS assay for identification of artifact compounds. (AID 1845221);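 also: thiol-reactive compounds lower the probe fluorescence signal; nearly all actives have a fitted effect of over 65% in size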
Procedure, shortened: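 Reactivity toward the thiol probe MSTI (4 uM) is scored by fluorescence at Ex/Em 525/598 nm after 1 h at room temperature. Acetyl-MSTI and MSTI define the activity scale.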

[16] = tested on: Nanoluciferase (engineered Oplophorus gracilirostris luciferase); test: Primary Nanoluciferase (NLuc) qHTS assay for identification of artifact compounds. (AID 1845222);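 also: 0% = DMSO and -100% = no enzyme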
Procedure, shortened: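 Compounds are pinned into diluted (1:55) conditioned medium of NLuc-expressing S16 cells and held 15 min at room temperature protected from light. Nano-Glo substrate follows, and luminescence is read 5 min later.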

CN(C)NC(=O)CCC(=O)O
inactive: Potency [1] | Potency [2] | Potency [3] | Potency [4] | Potency [5] | Potency [6] | Potency [7] | Potency [8] | Potency [9]

COc1cccc2c1[C@]13CCN(CC4CC4)[C@H](C2)[C@]1(OC)CCC(=O)C3
active: viability (% of DMSO) [12] 89.4%
inactive: Potency [2] | Potency [10] | Potency [3] | Potency [4] | Potency [11] | Potency [5] | Potency [6] | Potency [7] | Potency [13] | Potency [8]

CN(C)[C@@H]1C(=O)C(C(N)=O)=C(O)[C@@]2(O)C(=O)C3=C(O)c4c(O)cccc4[C@@](C)(O)[C@H]3[C@H](O)[C@@H]12
inactive: Potency [1] | Potency [2] | Potency [3] | Potency [5] | Potency [12]
active: Potency [13] 7430 nM

CCC(=O)OC1CCC2C3CCC4=CC(=O)CC[C@@]4(C)C3CC[C@]12C (stereo partly specified)
active: Potency [10] 18700 nM
inactive: Potency [2] | Potency [3] | Potency [4] | Potency [5] | Potency [6] | Potency [13] | Potency [8]

O=C(N[C@@H](COc1ccc2[nH]c(=O)[nH]c2c1)c1ccccc1)c1cccn(Cc2ccc(F)c(F)c2)c1=O
active: Potency [10] 20900 nM | Potency [4] 18700 nM | Potency [5] 18700 nM | Potency [7] 18700 nM
inactive: Potency [1] | outcome [14] | Potency [15] | outcome [16]

C[C@@H]1CC[C@@]2(OC1)O[C@H]1C[C@H]3[C@@H]4CC=C5C[C@@H](O[C@@H]6O[C@H](CO)[C@@H](O[C@@H]7O[C@@H](C)[C@H](O)[C@@H](O)[C@@H]7O)[C@H](O)[C@@H]6O[C@@H]6O[C@@H](C)[C@H](O)[C@@H](O)[C@@H]6O)CC[C@]5(C)[C@@H]4CC[C@]3(C)[C@@H]1[C@H]2C
active: Potency [2] 2350 nM | Potency [10] 5900 nM | Potency [3] 2640 nM | Potency [4] 2640 nM | Potency [5] 2350 nM | Potency [6] 2960 nM | Potency [7] 2640 nM | Potency [12] 1050 nM | Potency [13] 2960 nM | Potency [8] 3720 nM | Potency [9] 2350 nM

C[C@]12CC[C@@H]3[C@@H](CCC4=CC(=O)CC[C@@H]43)[C@@H]1CC[C@@H]2OC(=O)CCc1ccccc1
inactive: Potency [1] | Potency [2] | Potency [4] | Potency [6] | Potency [8]

CC(C)(C)c1cc(C=C(C#N)C#N)cc(Br)c1O
inactive: Potency [1]
active: Potency [2] 26400 nM | Potency [10] 16600 nM | Potency [3] 23500 nM | Potency [4] 26400 nM | Potency [11] 26400 nM | Potency [13] 14800 nM | Potency [8] 16600 nM

CCNC(=O)C[C@@H]1N=C(c2ccc(Cl)cc2)c2cc(OC)ccc2-n2c(C)nnc21
active: Potency [10] 418 nM | Potency [3] 1050 nM | Potency [4] 372 nM | Potency [5] 264 nM | Potency [6] 1050 nM | Potency [7] 235 nM | Potency [12] 13.2 nM | Potency [8] 6620 nM | Potency [9] 1660 nM
inactive: Potency [1] | outcome [14] | Potency [15]

CC(=O)Nc1ccc(OC[C@](C)(O)C(=O)Nc2ccc([N+](=O)[O-])c(C(F)(F)F)c2)cc1
inactive: Potency [1] | outcome [14] | outcome [16] | Potency [2] | Potency [5] | Potency [6] | Potency [13] | Potency [8]

CCOC(=O)c1cncn1[C@H](C)c1ccccc1
inactive: Potency [2] | Potency [10] | Potency [3] | Potency [4] | Potency [7] | Potency [13] | Potency [8] | Potency [9]

O=[N+]([O-])c1ncc[nH]1
inactive: Potency [2] | Potency [10] | Potency [3] | Potency [4] | Potency [6] | Potency [7] | Potency [12] | Potency [8]

C1=C2CCCN[C@H]2[C@@H]2C[C@H]1[C@@H]1CCCCN1C2
inactive: Potency [2] | Potency [10] | Potency [3] | Potency [4] | Potency [6] | Potency [7] | Potency [12] | Potency [13] | Potency [8]
